Test results published in PubChem BioAssay.
Activity calls are given as the source filed them. Unless noted, no rule for the calls is given here.

What was measured:
[1] = compounds binding Alexa647 anti-His antibody – biochemical, small-molecule microarray, 635 nm fluorescence, artefact control for SMM control protein annotation, primary screen (AID 1128); conditions: higher = more signal;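 also: score merges feature fluorescence with signal-to-noise for each printed compound spot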
[2] = system: Human papillomavirus type 1a E7 protein (residues 1-88); assay: HPV1a E7 small-molecule binders, primary screen, biochemical, small-molecule microarray, residues 1-88, 635 nm (AID 1129); conditions: small-molecule microarray binding, fluorescence 635 nm; higher = more signal
[3] = target: Focal adhesion kinase 1 (Homo sapiens) (UniProt Q05397); assay: PTK2 protein binding on printed compound slides – biochemical, small-molecule microarray, 635/667 nm fluorescence, BSA, DTT, primary screen (AID 1130); conditions: 635 nm fluorescence, higher = more signal;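 also: composite of spot emission at 667 nm and signal to noise over triplicate slides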
[4] = system: Fibrinogen (Alexa647-labelled); assay: Alexa647-fibrinogen binding to printed small molecules – biochemical, small-molecule microarray, 635/667 nm fluorescence, artefact control for SMM control-protein annotation, profiling panel (AID 1131); conditions: fibrinogen-A647 binding fluorescence, higher = more signal;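 also: z-score merges 667 nm fluorescence with per-spot signal-to-noise over triplicate slides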
[5] = target: Follistatin (Homo sapiens) (UniProt P19883); assay: FST protein binding to printed compounds – biochemical, small-molecule microarray, 635/667 nm fluorescence, primary screen (AID 1132); conditions: 635 nm fluorescence, higher = more signal
[6] = target: Fibroblast growth factor 2 (Homo sapiens) (UniProt P09038); assay: basic fibroblast growth factor binding to printed compounds – biochemical, small-molecule microarray, 635/667 nm fluorescence, primary screen (AID 1133); conditions: FGF2, fluorescence 635/667, higher = more signal
[7] = JC-1 mitochondrial potential readout, lung cancer cells – cell-based, A549, JC-1 fluorescence, basal, 24 h, 100 nL, profiling panel (AID 1138); conditions: higher = more signal;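 also: A549 lung adenocarcinoma cells under basal conditions with no added stimulus; test concentration not given here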
Lefty1 = Lefty1 protein binding to printed compounds – biochemical, small-molecule microarray, 635/667 nm fluorescence, primary screen (AID 1139); conditions: fluorescence 635/667, higher = more signal
[8] = system: wheat germ agglutinin (Triticum aestivum), Alexa647-labelled; assay: Alexa647-WGA lectin binding to printed small molecules – biochemical, small-molecule microarray, 635/667 nm fluorescence, artefact control for SMM control-protein annotation, profiling panel (AID 1140); conditions: WGA-A647 binding, 635 nm fluorescence, higher = more signal;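 also: score merges 667 nm feature emission with signal to noise over triplicate slides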
[9] = target: Luciferin 4-monooxygenase (Photinus pyralis) (UniProt P08659); assay: inhibition of purified Photinus pyralis luciferase – biochemical, luminescence, purified enzyme, 2006 set, primary screen (AID 1141); conditions: purified firefly luciferase, SteadyGlo luminescence, 30 min; higher = more signal, called active from +8 up or from −8 down;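 also: cell-free assay with purified firefly luciferase at 100 ng per well in PBS; test concentration not given here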
[10] = system: Wnt5a (protein binding on small-molecule microarray); assay: small molecules binding Wnt5a protein – biophysical, small-molecule microarray, 635/667 nm fluorescence, primary screen (AID 1142); conditions: 635 nm fluorescence, higher = more signal;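 also: fluorescence read at 667 nm with signal to noise per printed feature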
[11] = ATP-based viability of Huh7 replicon cells – cell-based, CellTiter-Glo luminescence, basal, 48 h, cytotoxicity control for HCV replication inhibitor project, primary screen (AID 1143); conditions: higher = more signal, called active from +8 up or from −8 down;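 also: Huh7 hepatoma cells carrying a hepatitis C replication reporter with no stimulus; test concentration not given here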
[12] = Pseudomonas biofilm growth suppression – PAO1 strain, BacTiter-Glo luminescence, LB-PBS, primary screen (AID 1144); conditions: P. aeruginosa PAO1 biofilm, 12 h, higher = more signal
[13] = basal CRE-LacZ reporter activity in PC12 – cell-based, unstimulated, primary screen (AID 1145); conditions: no forskolin, luminescence, 4.5 h, higher = more signal, called active from +8 up or from −8 down
[14] = forskolin-driven CRE-LacZ activity in PC12 – cell-based, CRE-LacZ reporter, forskolin-stimulated, primary screen (AID 1146); conditions: luminescence, 4.5 h, higher = more signal, called active from +8 up or from −8 down;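 also: PC12 cells with 6xCRE LacZ reporter stimulated by forskolin 10 µM; beta-galactosidase reporter signal reflecting CREB driven transcription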
[15] = target: Streptavidin (Streptomyces avidinii) (UniProt P22629); assay: compounds binding control protein streptavidin – biophysical, small-molecule microarray, 635/667 nm fluorescence, artefact control for SMM compound annotation, primary screen (AID 1147); conditions: higher = more signal;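 also: signal reflects streptavidin binding to arrayed compounds as a control protein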
[16] = probe aInhba binding on compound microarray – biochemical, small-molecule microarray, 635/667 nm fluorescence, primary screen (AID 1148); conditions: higher = more signal;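 also: score merges 667nm spot fluorescence with signal-to-noise for antibody binding to printed compounds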
Torsin-1A (Homo sapiens) [17] = target: Torsin-1A (Homo sapiens) (UniProt O14656); assay: TOR1A wild-type binding on microarray – cell lysate, small-molecule microarray, lysate, 635/667 nm, primary screen (AID 1149); conditions: COS7 hTOR1A-WT lysate, 635 nm fluorescence, higher = more signal
Torsin-1A (Homo sapiens) [18] = target: Torsin-1A (Homo sapiens) (UniProt O14656); assay: torsin A mutant lysate binding on microarrays – cell lysate, small-molecule microarray, COS7 lysate, 635/667 nm fluorescence, primary screen (AID 1150); conditions: COS7 hTOR1A mutant lysate, 635 nm fluorescence, higher = more signal;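 also: score pools 667 nm emission and signal to noise measuring lysate protein binding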
[19] = system: Sonic hedgehog protein (Shh); assay: Sonic hedgehog microarray binding compounds – biochemical, small-molecule microarray, 635/667 nm fluorescence, primary screen (AID 1151); conditions: 635 nm fluorescence, higher = more signal;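 also: Shh protein binding to compounds spotted on small-molecule microarray slides; score combines spot fluorescence intensity with signal-to-noise across triplicate slides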

Chain of Streptavidin (Streptomyces avidinii) (P22629 whole entry, looked up): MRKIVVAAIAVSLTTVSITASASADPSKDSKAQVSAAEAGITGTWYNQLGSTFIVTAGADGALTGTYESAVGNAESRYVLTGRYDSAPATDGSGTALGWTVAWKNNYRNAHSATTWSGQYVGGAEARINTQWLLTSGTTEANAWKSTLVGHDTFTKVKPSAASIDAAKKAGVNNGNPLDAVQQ
Chain of Luciferin 4-monooxygenase (Photinus pyralis) (P08659 whole entry, looked up): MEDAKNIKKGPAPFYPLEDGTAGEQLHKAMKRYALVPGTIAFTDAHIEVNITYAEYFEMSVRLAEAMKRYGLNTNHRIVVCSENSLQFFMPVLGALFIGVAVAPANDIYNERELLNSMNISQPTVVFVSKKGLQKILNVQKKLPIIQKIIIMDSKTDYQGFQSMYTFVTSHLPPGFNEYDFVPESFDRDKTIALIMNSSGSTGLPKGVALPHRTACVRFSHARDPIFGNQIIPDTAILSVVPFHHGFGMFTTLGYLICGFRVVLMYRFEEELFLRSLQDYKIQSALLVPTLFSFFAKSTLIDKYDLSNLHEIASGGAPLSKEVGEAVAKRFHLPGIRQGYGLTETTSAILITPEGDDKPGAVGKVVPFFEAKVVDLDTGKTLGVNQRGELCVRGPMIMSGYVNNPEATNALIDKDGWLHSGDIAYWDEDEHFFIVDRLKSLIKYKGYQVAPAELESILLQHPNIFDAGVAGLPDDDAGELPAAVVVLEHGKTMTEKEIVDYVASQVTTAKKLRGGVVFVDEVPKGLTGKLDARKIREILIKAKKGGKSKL
Chain of Follistatin (Homo sapiens) (P19883 whole entry, looked up): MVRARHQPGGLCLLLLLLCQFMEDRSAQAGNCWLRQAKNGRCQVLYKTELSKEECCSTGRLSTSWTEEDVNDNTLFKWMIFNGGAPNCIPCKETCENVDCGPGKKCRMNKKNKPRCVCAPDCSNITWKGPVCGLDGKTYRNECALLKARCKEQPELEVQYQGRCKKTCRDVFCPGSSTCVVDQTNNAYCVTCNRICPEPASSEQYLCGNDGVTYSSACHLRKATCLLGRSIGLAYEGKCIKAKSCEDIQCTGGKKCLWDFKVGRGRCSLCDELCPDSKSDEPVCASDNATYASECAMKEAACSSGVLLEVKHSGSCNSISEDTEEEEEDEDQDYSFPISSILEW
Chain of Fibroblast growth factor 2 (Homo sapiens) (P09038 whole entry, looked up): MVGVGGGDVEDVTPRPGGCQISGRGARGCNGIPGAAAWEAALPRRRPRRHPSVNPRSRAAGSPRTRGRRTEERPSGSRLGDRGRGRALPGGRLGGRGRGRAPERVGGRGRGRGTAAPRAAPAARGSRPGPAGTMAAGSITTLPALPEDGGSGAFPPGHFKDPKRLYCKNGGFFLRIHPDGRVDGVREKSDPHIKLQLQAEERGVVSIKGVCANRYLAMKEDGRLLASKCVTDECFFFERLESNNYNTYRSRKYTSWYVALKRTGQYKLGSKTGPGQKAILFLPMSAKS
Chain of Focal adhesion kinase 1 (Homo sapiens) (Q05397 whole entry, looked up): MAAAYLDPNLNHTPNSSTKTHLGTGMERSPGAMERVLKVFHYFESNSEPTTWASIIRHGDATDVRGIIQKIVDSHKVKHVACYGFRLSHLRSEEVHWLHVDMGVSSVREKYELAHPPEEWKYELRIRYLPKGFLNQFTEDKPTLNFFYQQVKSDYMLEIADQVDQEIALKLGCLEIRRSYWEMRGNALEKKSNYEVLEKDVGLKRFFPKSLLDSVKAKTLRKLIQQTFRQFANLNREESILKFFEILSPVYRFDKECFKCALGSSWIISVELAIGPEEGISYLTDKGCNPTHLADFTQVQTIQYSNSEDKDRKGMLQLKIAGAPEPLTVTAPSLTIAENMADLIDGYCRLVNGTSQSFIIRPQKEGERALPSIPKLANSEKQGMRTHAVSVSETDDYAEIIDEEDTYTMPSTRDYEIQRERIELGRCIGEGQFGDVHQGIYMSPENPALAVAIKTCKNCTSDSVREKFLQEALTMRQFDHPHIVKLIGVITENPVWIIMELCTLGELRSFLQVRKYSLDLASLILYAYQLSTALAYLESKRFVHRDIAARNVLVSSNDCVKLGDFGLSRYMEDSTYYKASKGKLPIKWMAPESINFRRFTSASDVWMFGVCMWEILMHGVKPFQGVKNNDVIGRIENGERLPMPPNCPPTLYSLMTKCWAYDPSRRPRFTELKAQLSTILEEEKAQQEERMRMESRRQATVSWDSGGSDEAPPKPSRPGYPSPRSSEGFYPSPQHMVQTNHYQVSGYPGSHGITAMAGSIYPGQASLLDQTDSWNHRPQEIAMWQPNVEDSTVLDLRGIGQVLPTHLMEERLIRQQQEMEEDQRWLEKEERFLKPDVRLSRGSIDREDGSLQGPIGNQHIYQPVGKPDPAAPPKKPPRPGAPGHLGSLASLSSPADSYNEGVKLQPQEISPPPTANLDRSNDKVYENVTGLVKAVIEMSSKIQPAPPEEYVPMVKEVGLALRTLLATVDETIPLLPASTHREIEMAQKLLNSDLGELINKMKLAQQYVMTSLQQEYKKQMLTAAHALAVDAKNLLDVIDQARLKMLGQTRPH
Chain of Torsin-1A (Homo sapiens) (O14656 whole entry, looked up): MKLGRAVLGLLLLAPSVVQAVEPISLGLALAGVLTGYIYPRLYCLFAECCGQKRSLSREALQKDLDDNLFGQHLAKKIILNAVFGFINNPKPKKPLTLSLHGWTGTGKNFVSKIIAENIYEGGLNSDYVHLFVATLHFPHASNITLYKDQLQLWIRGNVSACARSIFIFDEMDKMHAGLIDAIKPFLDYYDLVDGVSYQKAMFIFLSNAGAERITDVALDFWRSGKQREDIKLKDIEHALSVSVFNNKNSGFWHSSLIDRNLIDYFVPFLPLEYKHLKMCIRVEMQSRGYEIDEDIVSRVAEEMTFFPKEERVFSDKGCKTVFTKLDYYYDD

COCCCNC(=O)[C@]1(CCS(=O)(=O)c2ccccc2)N=C(c2ccc(OCCCO)cc2)O[C@@H]1c1ccccc1
composite z-score [1]: 1.85 | composite z-score [2]: 1.27 | composite z-score [3]: 1.57 | composite z-score [4]: 0.997 | composite z-score [5]: 0.892 | composite z-score [6]: 1.36 | z-score [7]: 1.3 | composite z-score (Lefty1): 0.136 | composite z-score [8]: 0.455 | z-score [9]: -1.45 (inactive) | composite z-score [10]: 0.118 | z-score [11]: -1.63 (inactive) | z-score [12]: -0.812 (inactive) | z-score [13]: 0.638 (inactive) | z-score [14]: -1.33 (inactive) | composite z-score [15]: 1.43 | composite z-score [16]: 0.371 | composite z-score (Torsin-1A (Homo sapiens) [17]): 0.972 | composite z-score (Torsin-1A (Homo sapiens) [18]): 1.33 | composite z-score [19]: 0.306

COCCOC(=O)N1C(=O)[C@@]2(c3cc(C#Cc4ccc(OC)cc4)ccc31)[C@H](c1ccc(OCCO)cc1)N1[C@H](c3ccccc3)[C@H](c3ccccc3)OC(=O)[C@H]1[C@@H]2C(N)=O
composite z-score [1]: 2.14 | composite z-score [2]: 1.13 | composite z-score [3]: 1.03 | composite z-score [4]: 0.519 | composite z-score [5]: 1.41 | composite z-score [6]: 1.31 | z-score [7]: -1.28 | composite z-score (Lefty1): 1.39 | composite z-score [8]: 1 | z-score [9]: -0.35 (inactive) | composite z-score [10]: 0.41 | z-score [11]: -2.73 (inactive) | z-score [12]: 0.854 (inactive) | z-score [13]: -1.15 (inactive) | z-score [14]: -1.28 (inactive) | composite z-score [15]: 0.879 | composite z-score [16]: 0.187 | composite z-score (Torsin-1A (Homo sapiens) [17]): 0.428 | composite z-score (Torsin-1A (Homo sapiens) [18]): 0.835 | composite z-score [19]: 1.96

C=C(CCCC)/C(=C/C[C@H](OC(=O)c1ccncc1)c1ccc(CO)o1)c1cc(C(=O)OC)ccc1OC
composite z-score [1]: 0.872 | composite z-score [2]: 1.19 | composite z-score [3]: -0.0174 | composite z-score [4]: 0.826 | composite z-score [5]: 0.899 | composite z-score [6]: 1.08 | z-score [7]: -0.648 | composite z-score (Lefty1): 1.28 | composite z-score [8]: 1.04 | z-score [9]: -1.19 (inactive) | composite z-score [10]: 0.0136 | z-score [11]: -0.441 (inactive) | z-score [12]: -0.525 (inactive) | z-score [13]: 0.201 (inactive) | z-score [14]: 2.68 (inactive) | composite z-score [15]: 0.551 | composite z-score [16]: 0.221 | composite z-score (Torsin-1A (Homo sapiens) [17]): 0.428 | composite z-score (Torsin-1A (Homo sapiens) [18]): 0.646 | composite z-score [19]: 1.63

COC(=O)C(CC#Cc1ccc2c(c1)[C@]1(C(=O)N2)[C@H](c2ccccc2OCCO)N2[C@H](c3ccccc3)[C@H](c3ccccc3)OC(=O)[C@H]2[C@@H]1C(=O)Nc1nc2ccccc2s1)C(=O)OC
composite z-score [1]: 0.35 | composite z-score [2]: 1.21 | composite z-score [3]: 0.607 | composite z-score [4]: 0.97 | composite z-score [5]: 1.11 | composite z-score [6]: 0.622 | z-score [7]: -2.12 | composite z-score (Lefty1): 0.9 | composite z-score [8]: 1.29 | z-score [9]: -1.21 (inactive) | composite z-score [10]: 0.384 | z-score [11]: -2.07 (inactive) | z-score [12]: -0.827 (inactive) | z-score [13]: 1.21 (inactive) | z-score [14]: 1.53 (inactive) | composite z-score [15]: 0.762 | composite z-score [16]: 0.0633 | composite z-score (Torsin-1A (Homo sapiens) [17]): 0.283 | composite z-score (Torsin-1A (Homo sapiens) [18]): 0.24 | composite z-score [19]: 1.46

[N-]=[N+]=Nc1ccccc1[C@@H]1OC(c2ccc(OCCCO)cc2)=N[C@]1(CCS(=O)(=O)c1ccccc1)C(=O)NCc1ccccc1
composite z-score [1]: 1.13 | composite z-score [2]: 0.742 | composite z-score [3]: 1.03 | composite z-score [4]: 0.982 | composite z-score [5]: 1.3 | composite z-score [6]: 1.06 | z-score [7]: 0.27 | composite z-score (Lefty1): -0.141 | composite z-score [8]: 1.2 | z-score [9]: -11.9 (active) | composite z-score [10]: 0.554 | z-score [11]: -1.97 (inactive) | z-score [12]: 0.156 (inactive) | z-score [13]: -0.744 (inactive) | z-score [14]: -0.653 (inactive) | composite z-score [15]: 1.3 | composite z-score [16]: 0.293 | composite z-score (Torsin-1A (Homo sapiens) [17]): 1.53 | composite z-score (Torsin-1A (Homo sapiens) [18]): 1.29 | composite z-score [19]: 0.565
